According to the supplement of paper PMC12636033:
± gives the standard deviation of the averaged measurements. Over roughly 33,000 sequences, “E-score (rank enrichment, -0.5 to 0.5)” has its median near -0.0043; the highest 2% begin near 0.24. The full list was thinned out, with the highest values kept by preference.

Test system: 2Sp-muMax20 (muMax20 with two 2,6-bis(methyl)pyridine Cys staples)
Experiment: PBM 8-mer E-score (E-score (rank enrichment, -0.5 to 0.5)); higher = stronger preferential binding
Method: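 Protein binding microarray (universal PBM chip covering all 10-mers in fixed probe flanks) with chemically synthesized human Max(13-93) bHLH-LZ analogs (not full-length Max) bearing noncanonical residues (hArg, Tha, Aib, Nle at 65) and aromatic Cys staples. Read-out per 8-mer (and its reverse complement): E-score (rank-based enrichment, -0.5 to 0.5) and Z-score of median probe intensity.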

| Sequence | PBM 8-mer E-score |
| --- | --- |
| ATGCGCCG | -0.102 ± 0.045 |
| GACCCGCC | 0.106 ± 0.0061 |
| ATGGTATC | 0.165 ± 0.011 |
| TGCGCGCA | 0.1734 ± 0.0016 |
| ACGTCGCA | -0.0865 ± 0.15 |
| ATTAATCC | 0.0916 ± 0.0058 |
| CATATTAC | 0.0498 ± 0.065 |
| ACACATGG | 0.194 ± 0.019 |
| CGAGTAAG | 0.0344 ± 0.035 |
| AGATTGTC | -0.0414 ± 0.0031 |
| ACTGCCGC | -0.11 ± 0.0048 |
| AGTGCATG | 0.0577 ± 0.061 |
| ATAAAAAA | 0.202 ± 0.038 |
| ATTATGTG | 0.19 ± 0.015 |
| ATATGACA | 0.25 ± 0.012 |
| GACATAAC | 0.146 ± 0.026 |
| TCACCCAA | 0.143 ± 0.0019 |
| ATCACGCC | 0.192 ± 0.043 |
| CCACTATA | 0.183 ± 0.0029 |
| ACACGTGT | 0.421 ± 0.015 |
| CGGCGGCA | -0.192 ± 0.016 |
| CACACTAA | 0.172 ± 0.041 |
| TACATACA | 0.211 ± 0.075 |
| CTACTTTA | 0.0402 ± 0.06 |
| CGTGGAAA | 0.257 ± 0.038 |

| Sequence | PBM 8-mer E-score |
| --- | --- |
| CGGTGGAA | -0.19 ± 0.09 |
| ACTATAAA | 0.115 ± 0.014 |
| AACTTACC | -0.00702 ± 0.031 |
| CCATAGCA | 0.135 ± 0.0028 |
| GTAAACTA | 0.175 ± 0.032 |
| CCGTTACC | -0.0555 ± 0.027 |
| CCCACCTC | -0.0411 ± 0.14 |
| ACCACATG | 0.318 ± 0.0037 |
| GTAGTATA | 0.236 ± 0.045 |
| CTATTGCC | -0.045 ± 0.019 |
| TGGGGAAA | 0.306 ± 0.022 |
| GCGCGTGA | 0.2082 ± 0.00059 |
| CATGTTGA | 0.244 ± 0.023 |
| GTGATGTA | 0.268 ± 0.018 |
| AAAACATG | 0.24 ± 0.078 |
| AATTTATC | 0.105 ± 0.038 |
| GGTGAAAA | -0.00809 ± 0.034 |
| GTATATGA | 0.0252 ± 0.077 |
| GGTAATTA | 0.147 ± 0.011 |
| AATGAATT | 0.179 ± 0.031 |
| GTATGCAC | 0.075 ± 0.08 |
| CCACGTCC | -0.117 ± 0.06 |
| AAACTCGT | -0.0113 ± 0.038 |
| CACAGAGC | -0.0473 ± 0.035 |
| TATTCAAA | 0.197 ± 0.036 |

| Sequence | PBM 8-mer E-score |
| --- | --- |
| CGGGTCAC | -0.118 ± 0.034 |
| CGATATAG | 0.116 ± 0.068 |
| AGAGTTGC | -0.124 ± 0.013 |
| CCCAACCC | 0.204 ± 0.019 |
| ACTGAATG | -0.0577 ± 0.048 |
| CTCATGCC | 0.0321 ± 0.035 |
| CGCGTCTC | 0.157 ± 0.072 |
| AGATGCCG | -0.118 ± 0.13 |
| AAGCTGTA | 0.168 ± 0.027 |
| ACCAGTAC | -0.126 ± 0.045 |
| ACATAGGA | 0.102 ± 0.044 |
| ACCTACAG | 0.0593 ± 0.044 |
| AATCGATA | 0.122 ± 0.028 |
| ATATCAGC | 0.0631 ± 0.073 |
| ATTAGTCC | 0.0528 ± 0.12 |
| ATGGTCCG | -0.11 ± 0.052 |
| GTTTAGGA | -0.13 ± 0.036 |
| AAGCGCTT | 0.29 ± 0.074 |
| ACCACGCG | 0.363 ± 0.023 |
| AACGCTCG | 0.0415 ± 0.059 |
| ACCAGCGA | -0.0875 ± 0.13 |
| CACGTGCC | 0.405 ± 0.0045 |
| GTAACAAC | 0.00768 ± 0.059 |
| ATATCCCG | 0.0776 ± 0.056 |
| CCCACCGC | 0.0543 ± 0.035 |

| Sequence | PBM 8-mer E-score |
| --- | --- |
| GGTATCTA | -0.00749 ± 0.008 |
| GATACCTA | 0.155 ± 0.013 |
| CCCACCCA | 0.364 ± 0.023 |
| ATGCGTAA | 0.238 ± 0.025 |
| CTTAATGC | 0.25 ± 0.014 |
| CTCAATTA | 0.0912 ± 0.079 |
| GGGTAAAA | 0.146 ± 0.043 |
| AGCATGAC | 0.243 ± 0.051 |
| ACTTTCCC | -0.0248 ± 0.091 |
| CACCTCCG | -0.0614 ± 0.051 |
| ATATCATA | 0.255 ± 0.085 |
| CATGCAAG | 0.103 ± 0.05 |
| ATTCGACA | -0.0611 ± 0.091 |
| ATGCCTAG | 0.0159 ± 0.081 |
| CAAAGCTG | 0.0649 ± 0.017 |
| CATGTACG | 0.2899 ± 0.0015 |
| AATAATGC | 0.143 ± 0.1 |
| AATATAGT | 0.152 ± 0.037 |
| AACGCGAC | 0.0983 ± 0.018 |
| CCTTATGC | 0.0835 ± 0.078 |
| AATGGGGA | 0.112 ± 0.047 |
| GTACACTA | -0.172 ± 0.087 |
| AGAACGGC | 0.0294 ± 0.038 |
| ATGACTTC | 0.112 ± 0.019 |
| CATGAACA | -0.0306 ± 0.058 |

| Sequence | PBM 8-mer E-score |
| --- | --- |
| CGGTAACC | -0.288 ± 0.086 |
| CAACCAAC | -0.132 ± 0.022 |
| ACTATTAA | 0.157 ± 0.022 |
| AGATAGCA | 0.137 ± 0.011 |
| AGTATCTA | 0.3 ± 0.034 |
| ATATAGGG | 0.0694 ± 0.043 |
| CACGCAAC | -0.0734 ± 0.013 |
| ACAATAAG | 0.1254 ± 0.001 |
| ACCACGTC | -0.0398 ± 0.011 |
| GTATAGAC | 0.121 ± 0.0088 |
| ACCGCAAA | -0.161 ± 0.043 |
| CCTAGTTA | 0.0579 ± 0.045 |
| CCAAACTA | 0.241 ± 0.0054 |
| CATGCAAC | 0.281 ± 0.056 |
| GACGTGTA | -0.0461 ± 0.043 |
| CGCATACA | 0.0225 ± 0.14 |
| GCATAATA | 0.2429 ± 0.0015 |
| ACACAGTG | 0.0818 ± 0.048 |
| AATCATGT | 0.239 ± 0.04 |
| AATAACTA | 0.155 ± 0.038 |
| CTATTTAA | -0.0484 ± 0.012 |
| ATTAATTC | 0.229 ± 0.026 |
| TATGTCAA | 0.224 ± 0.067 |
| CCCCCAAC | -0.253 ± 0.01 |
| ACATCGAG | 0.0846 ± 0.046 |

| Sequence | PBM 8-mer E-score |
| --- | --- |
| CCTTCACG | -0.0558 ± 0.019 |
| TAAATAGA | 0.000425 ± 0.01 |
| ATATTCAT | 0.299 ± 0.027 |
| CTGCGTTA | -0.0622 ± 0.026 |
| CGGACAAA | -0.0707 ± 0.0079 |
| CTGTTAAC | 0.0735 ± 0.0019 |
| GGATATTA | 0.161 ± 0.084 |
| CTAATTGA | -0.0167 ± 0.015 |
| AAGCTGAC | -0.0135 ± 0.013 |
| ATATTATA | 0.268 ± 0.047 |
| AACCACGT | 0.288 ± 0.032 |
| CTATTCAA | 0.266 ± 0.08 |
| AAGAATCA | 0.116 ± 0.04 |
| GCACAACC | -0.26 ± 0.11 |
| AAGTTTCG | 0.0139 ± 0.064 |
| ACCTCCAC | -0.105 ± 0.0033 |
| ATCATGAT | 0.257 ± 0.011 |
| GGTTCTAA | -0.026 ± 0.026 |
| ACACCAGA | -0.0516 ± 0.0077 |
| GCAACGTA | -0.119 ± 0.038 |
| ATATGTGG | 0.218 ± 0.032 |
| ATATGGGA | 0.136 ± 0.11 |
| ATTGCGCA | 0.124 ± 0.033 |
| GTAAATAA | 0.157 ± 0.059 |
| ACGCGTGA | 0.25 ± 0.0042 |

| Sequence | PBM 8-mer E-score |
| --- | --- |
| CATGGCTC | 0.0571 ± 0.018 |
| TGTTAGAA | 0.125 ± 0.12 |
| GAATATTC | 0.189 ± 0.064 |
| CGCGCGTC | 0.28 ± 0.0065 |
| AAATCAGG | 0.041 ± 0.025 |
| GATTGATA | 0.115 ± 0.015 |
| CTAGCTGA | -0.0742 ± 0.045 |
| ATGCGTTA | 0.243 ± 0.018 |
| AACATAAA | 0.164 ± 0.097 |
| CTACAAGC | -0.0442 ± 0.059 |
| ACCGCCCC | 0.132 ± 0.0083 |
| ACCCCATA | 0.107 ± 0.075 |
| CCCCGCCG | 0.131 ± 0.011 |
| GCGCGCGC | 0.361 ± 0.053 |
| AACTCATG | 0.176 ± 0.077 |
| AATTATAA | 0.3 ± 0.026 |
| GATCAACA | -0.111 ± 0.05 |
| CTAATGTA | 0.0902 ± 0.11 |
| ACAAGCTC | -0.194 ± 0.011 |
| AATGATAG | 0.176 ± 0.039 |
| AGGCTAGA | -0.144 ± 0.033 |
| ATTCGAGA | 0.239 ± 0.052 |
